# Marburg entry inh: inhibitors of Marburg virus binding or cell entry; Marburg virus pseudotyped entry inhibition, cell reporter; Potency, µM (highest dose often 37.8 µM), without a hit: top-dose activity change, negative = inhibition, hits mostly inhibitors; 300,000 compounds, 1.8% hits; AID 540276; calls by dose curve; tested in HEK293 cells; note: potency is the fitted concentration of half-maximal effect; % is set by controls: 0 for no effect and ±100 for the full control effect
# FMDV inh: blocks foot and mouth disease virus; FMDV antiviral cell-based qHTS; Potency, µM (titrated, usually from 57.9 µM), inactives show at the highest dose activity change, negative = inhibition, actives largely listed as inhibitors; 410,000 compounds, 1.2% hits; calls by dose curve; tested in HEK293T cells; note: read-out not given here; potency is the fitted concentration of half-maximal effect; % is set by controls: 0 for no effect and ±100 for the full control effect; nearly all actives have a fitted effect of over 45% in size
# LASV entry inh: inhibitors of Lassa virus binding or cell entry; 300,000 compounds, 1.2% hits; Potency, µM (top dose mostly 37.9 µM), for inactives: at the highest dose activity change, negative = inhibition, usual class: inhibitors; Lassa virus pseudotype entry inhibition, cell reporter; calls by dose curve; tested in HEK293 cells; note: potency is the fitted concentration of half-maximal effect; % is set by controls: 0 for no effect and ±100 for the full control effect; nearly all actives have a fitted effect of over 50% in size
# HCV inhibitor: blocks hepatitis C virus | 340,000 compounds, 3.4% hits | Potency, µM (series often up to 41.8 µM), for the others: top-dose activity change, negative = inhibition, hits mostly inhibitors | Huh7.5.1 HCVcc-Cre infection, luciferase reporter, 44 h; active = well fitted inhibition curve with a large enough effect; inconclusive = small, poorly fitted or top-dose-only effect, or another doubt; inactive = no such curve, though single readings can be large or run the other way; note: potency is the fitted concentration of half-maximal effect; % is set by controls: 0 for no effect and ±100 for the full control effect
#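 Seed cells (1,000/well) for 4 h; treat with compound and infect with HCVcc-Cre, moi about 0.5. Incubate 44 h, then detect luciferase activity.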
# Cycloheximide cs: counter-screen for Shiga toxin inhibitors: cycloheximide protein synthesis inhibition; 300,000 compounds, 12% hits; max response, %; cell reporter, cycloheximide protein synthesis inhibition counterscreen; AID 2314; in the data active = max response mostly above about 13%, no sharp cut-off; inactive = mostly below about 14%; note: read at 38.3 µM for the half of the compounds with a filed dose; 0% is about no effect
# Shiga toxin inh: blocks Shiga toxin action in Vero cells. AID 2315. inhibition, % at 38.7 µM. 290,000 compounds, 9.2% hits. Vero cells, Shiga toxin protein synthesis inhibition reporter; in the data active = inhibition mostly above about 28%, no sharp cut-off; inactive = mostly below about 43%; note: 0% is about no effect
# The depositor's hits bear a star; ? = inconclusive; . = not tested or not shown; [ ] = another dose, or the depositor's remark. The list is not random: actives were taken first. Their share in the collection is about 13%.
SMILES,Marburg entry inh,FMDV inh,LASV entry inh,HCV inhibitor,Cycloheximide cs,Shiga toxin inh
COc1ccccc1NC(=S)N(CCCN(C)C)Cc1cc2cc3c(cc2[nH]c1=O)OCO3,?,-11%,.,-19%,-2,-4
Cc1cccc(-n2nc([N+](=O)[O-])c(=NCc3cccnc3)n2O)c1,-2%,40%,2%,?,24,16
CCOc1ccc(NC(=O)NCc2cccn2Cc2ccccc2)cc1,.,-15%,-17%[46.1 µM],.,.,.
Oc1ccccc1-c1nc(NCc2ccco2)c2ccccc2n1,-59%,13%,2%,3.2µM*,25*,36*
Cc1cccc(C(=O)NN/C=C/C(=O)c2ccccc2)c1,?,2%,-2%,-4%,31*,56*
Cc1ccnc(NC(=O)Cn2cc([N+](=O)[O-])cn2)c1,?,75%,1%,12%,43*,89*
CCOC(=O)c1scc(-c2ccc(C)cc2)c1S(=O)(=O)Nc1ccc(F)c(F)c1,.,50%,1%[46.1 µM],.,.,.
COc1ccc(C(=O)OCc2cc(C)ccc2C)cc1S(=O)(=O)N1CCCC1,-22%,-17%,?,?,.,.
O=C1c2ccccc2C(c2nnnn2-c2ccc3c(c2)OCCO3)N1CCc1c[nH]c2ccccc12 (stereo not drawn),.,0%,.,.,.,.
Cn1c(SCC(=O)c2ccccc2)nnc1C1COc2ccccc2O1 (stereo not drawn),17%[46.1 µM],6%,10%[46.1 µM],2%,42*,45
Cc1ccc(NC(=O)COC(=O)c2ccc3c(c2)OCCO3)cc1,.,-5%,.,-9%,.,.
COc1ccc(N=c2scc(-c3ccc(OC)cc3)n2CCO)cc1,-29%,-2%,?,6.3µM*,30*,63
O=C(NC(=S)Nc1ccc(N2CCCCC2)cc1)c1cccs1,?,11%,?,-28%,52*,79*
C=CCN(CC=C)C(=S)Nc1ccc2nsnc2c1,.,17%,.,2%,26*,60*
O=C(Nc1c(Cl)ccc2nsnc12)c1ccc(Br)o1,.,-11%,.,.,.,.
CC(/C=N/NC(=O)Cn1nnc(N)n1)=C\c1ccc(C(C)C)cc1,3%[46.1 µM],-17%,-3%,-4%,24*,77*
Cc1ccc(/C=N\NC(=O)C2CC(=O)N(c3ccccc3)C2)o1 (stereo not drawn),-2%[46.1 µM],37%,-8%,-1%,24*,25
COc1ccc(CCNC(=O)C(=O)Nc2ccc3c(c2)OCCO3)cc1OC,.,5%,.,0%,1,-9
O=C(Nc1ccc(F)cc1F)c1ccccc1-c1ccccc1,-3%,-12%,?,48%,0,5
Cc1cc(Br)cc(C)c1NC(=O)c1cnc2ccccn2c1=O,?,43%,.,.,.,.
O=C1[C@@H]2C(Cc3ccc(O)cc3)NC3(C(=O)Nc4ccc(F)cc43)[C@@H]2C(=O)N1c1ccccc1 (stereo partly drawn),-8%,-28%,?,17%,-7,-9
CC(C)n1cnc2c(Nc3cccc(F)c3)nc(NCCO)nc21,.,44%,.,-21%,19*,25
CCOC(=O)c1[nH]c2ccccc2c1NC(=S)Nc1ccccc1,?,7%,17%,-17%[8.37 µM],23*,28
COC(c1ccccc1)c1nnc(CCC(=O)NCCc2ccc(Cl)cc2)o1 (stereo not drawn),.,-9%,.,6%,1,3
N=C1c2ccccc2CN1NC(=O)COc1ccc(Cl)cc1,.,-10%,.,-8%,0,28
SMILES,Marburg entry inh,FMDV inh,LASV entry inh,HCV inhibitor,Cycloheximide cs,Shiga toxin inh
COc1ccc(C(=O)NC2CCN(S(=O)(=O)c3ccc(F)cc3)CC2)cc1,.,-10%,.,-9%,-2,-5
COc1ccc(/C=N/NC(=O)c2[nH]ncc2Br)c(OC)c1,15%,.,?,-2%,38*,68*
Cc1ccc(C(=O)NCCCNC(=O)c2ccccc2F)cn1,10%[46.1 µM],-11%,12%,-3%,-2,-5
CCOC(=O)CSc1nc(C)c2ccc(C)cc2n1,5%,35%,1%,?,12*,44
CN1CCN(C(=O)/C=C/c2cn(-c3ccccc3)nc2-c2ccc3c(c2)OCCO3)CC1,21µM*,24%,?,?,-5,-17
O=C(Nc1cccc(Br)c1)c1ccc(OC2CSC2)cc1,.,.,.,.,43*,147*
CCOC(=O)c1c(C)[nH]c(C)c1C(=O)COC(=O)C1CC(=O)N(CCc2ccccc2)C1 (stereo not drawn),3%,-16%,4%,-10%,.,.
NC(=O)CSc1oc(-c2ccc(F)cc2)nc1S(=O)(=O)c1ccccc1,-16%,-4%,-6%,-20%,1,-10
C=CCC(CC(O)COCCC)C(=O)NNC(=S)Nc1ccccc1 (stereo not drawn),?,62%,29%[46.1 µM],-1%,36*,71*
